# Sampled rows, rich in hits. Any-hit rate of the full collection: about 3%.
# PAX8 inh HTS: PAX8 transcriptional activity inhibition; 1.2% of 360,000 active; RMG-I TPO-luciferase reporter, SteadyGlo, 24 h; inhibition, % at 12.6 µM; AID 652154;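 active means mean replicate inhibition at least 60% with every replicate also reaching 60%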;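 further: luciferase light reporting Pax8 driven TPO promoter activity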
# Peg3 prom inh-1: reduces Peg3 promoter-driven luciferase expression in HeLa. AID 588405. 1.7% of 360,000 active. inhibition, % at 20 µM. HeLa PEG-Prom luciferase reporter, luminescence, overnight;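 active means inhibition of at least 50% at 20 µM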
# Shn3 3UTR inh: reduces Shn3 3'UTR luciferase signal in osteoblasts | Clone20 osteoblast Shn3 3'UTR firefly luciferase, 24 h | inhibition, % at 12.5 µM | 0.52% of 360,000 active | AID 588674;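 active means mean inhibition of at least 75% with every replicate also reaching 75%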
# ABHD5-PLIN5 inh: ABHD5-PLIN5 protein interaction inhibition; Split G. princeps luciferase complementation, luminescence, 4 h; inhibition, % at 4 µM; 0.78% of 360,000 active;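 active means inhibition above the mean inhibition across every tested compound plus 3 SD, cut at about 22% in these data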
# Target sequence (Q00G26 whole entry, looked up): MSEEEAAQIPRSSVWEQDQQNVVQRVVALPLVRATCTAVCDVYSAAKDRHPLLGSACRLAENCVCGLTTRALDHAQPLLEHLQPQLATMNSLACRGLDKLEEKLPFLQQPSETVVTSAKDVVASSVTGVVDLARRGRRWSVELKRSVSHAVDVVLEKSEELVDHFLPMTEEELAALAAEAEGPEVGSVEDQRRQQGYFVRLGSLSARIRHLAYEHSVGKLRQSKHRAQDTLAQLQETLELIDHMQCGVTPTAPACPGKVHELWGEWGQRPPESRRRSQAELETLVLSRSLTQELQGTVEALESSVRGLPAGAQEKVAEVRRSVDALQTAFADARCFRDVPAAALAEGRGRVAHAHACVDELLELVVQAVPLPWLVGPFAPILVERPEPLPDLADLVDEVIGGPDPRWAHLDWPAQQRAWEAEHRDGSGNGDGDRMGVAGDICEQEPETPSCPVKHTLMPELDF
# Target sequence (Q8WTS1 whole entry, looked up): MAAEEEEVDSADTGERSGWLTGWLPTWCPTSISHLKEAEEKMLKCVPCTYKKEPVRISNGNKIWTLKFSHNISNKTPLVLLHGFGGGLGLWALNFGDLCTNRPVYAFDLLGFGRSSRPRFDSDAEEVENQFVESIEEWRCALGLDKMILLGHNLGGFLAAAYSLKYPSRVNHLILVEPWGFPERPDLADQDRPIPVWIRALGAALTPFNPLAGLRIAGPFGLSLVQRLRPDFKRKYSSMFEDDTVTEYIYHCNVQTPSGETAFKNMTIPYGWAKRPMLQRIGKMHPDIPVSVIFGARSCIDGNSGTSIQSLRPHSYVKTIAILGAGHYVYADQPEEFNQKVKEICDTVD
# TRPM1 prom inh: MITF TRPM1 promoter inhibition in SK-MEL-5 cells; SK-MEL-5 TRPM1 promoter luciferase, 24 h; inhibition, % at 12.5 µM; 0.83% of 330,000 active; AID 488899;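 active means mean inhibition across replicates of 60% or more, whatever share of single replicates reaches that level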
# EWS-Fli inh: inhibitors of EWS/Fli oncoprotein transcriptional activity | A673 NR0B1-luciferase reporter, viability-normalised | inhibition, % at 12.6 µM | 0.67% of 350,000 active;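 active means mean inhibition of at least 50% after viability correction, with every replicate also passing that limit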;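 further: firefly luciferase signal divided by Alamar Blue viability fluorescence both relative to DMSO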
# Peg3 prom inh-2: Peg3 promoter inhibition confirmation; shares compounds with Peg3 prom inh-1; HeLa PEG-Prom luciferase reporter, luminescence, overnight; inhibition, % at 20 µM; 84% of 1,300 active;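 active means at 20 µM dose, 40% or more inhibition averaged across four replicates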
# ABHD5 PLIN5 conf: confirmation of human ABHD5-PLIN5 interaction inhibitors; shares compounds with ABHD5-PLIN5 inh; biochemical ABHD5-PLIN5 interaction, luminescence; AID 651612; inhibition, % at 4 µM; 67% of 2,200 active; in the data active means inhibition above about 23%
# HNF4 split-luc: counter-screen for ABHD5-PLIN5 inhibitors: HNF4 split-luciferase | 77% of 2,200 active | inhibition, % at 4 µM | HNF4 dimerization, luminescence, biochemical | shares compounds with ABHD5-PLIN5 inh;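 active means mean inhibition across replicate wells exceeding the computed hit threshold, cut at about 13% in these data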;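 further: light from luciferase halves that rejoin when HNF4 fusion proteins dimerize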
# A number is an active result; – = inactive; · = not tested or not shown.
SMILES,PAX8 inh HTS,Peg3 prom inh-1,Shn3 3UTR inh,ABHD5-PLIN5 inh,TRPM1 prom inh,EWS-Fli inh,Peg3 prom inh-2,others
COc1ccc(CN2CCN(c3ccc(F)cc3)CC2)c(OC)c1OC,–,–,–,–,–,·,·,
Cc1ccc2nc(NC(=O)c3ccccn3)sc2c1,71.5,106.2,–,–,93.8,83.9,96.3,
CO[C@H]1CC[C@@H]2CCN(C)C(=O)C[C@H](c3ccccc3)CN(C)C(=O)c3cccc(C#N)c3OC[C@@H]1O2,–,·,·,·,·,–,·,
N/C(=N\OC(=O)c1ccccc1)c1ccccn1,–,95.3,–,–,–,–,–,
COC(=O)C1C=CC(OC2OC(COC(C)=O)C(OC(C)=O)C(OC(C)=O)C2OC(C)=O)n2c(=O)n(-c3ccccc3)c(=O)n21 (stereo not given),101.2,106.6,97.1,25.7,94.8,–,100.8,ABHD5 PLIN5 conf=–;HNF4 split-luc=71.9
Cc1cccc(CN2C(=O)/C(=C\c3ccc(C(=O)NCCN4CCOCC4)cc3)Sc3ccccc32)c1,·,91.7,–,–,–,·,91.6,
C=CCNC(=O)/C(C#N)=C/c1ccccc1Cl,–,–,–,–,–,–,·,
CCCCCCOc1ccc(/C(C)=N/NC2=NCCN2)cc1,–,108.0,–,–,–,–,97.9,
C[C@@H]1CN([C@H](C)CO)C(=O)c2cc(C#Cc3ccccc3)cnc2O[C@@H]1CN(C)C(=O)C1CC1,·,·,·,·,·,–,·,
Cc1ccc(C(=O)N(CCCN(C)C)c2nc3ccc(Cl)cc3s2)cc1C,–,56.4,–,28.4,–,–,92.7,ABHD5 PLIN5 conf=–;HNF4 split-luc=–
CNC(=O)C[C@H]1CC[C@H]2[C@@H](COC[C@H](O)CN2Cc2ccc(Cl)c(Cl)c2)O1,–,·,·,·,·,–,·,
CCc1nc(N=Nc2c(O)[nH]c3ccccc23)c2c3c(sc2n1)CCC3,–,85.1,–,–,–,–,–,
COc1cc(C(=O)/C=C/c2cccnc2)c([N+](=O)[O-])cc1OC,94.1,69.0,–,47.2,–,–,96.0,ABHD5 PLIN5 conf=73.6;HNF4 split-luc=71.6
CCOc1c(N2CC(C)OC(C)C2)c(=O)c1=O (stereo not given),–,–,–,–,–,–,·,
Cc1ccc(S(=O)(=O)N[C@H]2C=C[C@@H](CC(=O)NCc3ccccc3F)O[C@H]2CO)cc1,–,·,·,·,·,–,·,
CC(C)(C)c1ccc(C(=O)O/N=C(\N)c2ccccn2)cc1,69.5,110.7,–,–,77.7,74.9,99.0,
Clc1ccc2nnc(Cl)n2n1,–,–,–,–,–,–,·,
Cn1c(Cl)cnc1C1CC(=O)c2cc(Cl)ccc2O1 (stereo not given),72.3,97.2,–,32.5,–,·,63.7,ABHD5 PLIN5 conf=–;HNF4 split-luc=48.7
O=C(O)/C=C/c1ccc([N+](=O)[O-])o1,–,–,–,–,–,–,·,
CCC(C)NCCOCCOc1ccc(Cl)c2ccccc12 (stereo not given),–,102.0,–,29.7,–,–,98.4,ABHD5 PLIN5 conf=–;HNF4 split-luc=–
C[C@@H]1CN([C@H](C)CO)C(=O)c2cccc(NC(=O)c3ccc(-c4nccs4)cc3)c2O[C@@H]1CN(C)C(=O)Nc1ccccc1,·,·,·,·,·,–,·,
Cc1cccc(C(=O)O/N=C(\N)c2ccccn2)c1,84.3,56.3,–,–,–,76.8,40.4,
CC1=CC2C(C(O)CC3(C)C2CC(C)C32OCOC23COCO3)C2(C)C/C(=C\O)C(=O)C=C12 (stereo not given),·,101.5,87.5,32.3,79.7,–,96.7,ABHD5 PLIN5 conf=42.2;HNF4 split-luc=–
CCN(C[C@@H]1[C@@H](c2ccccc2)[C@H](CO)N1C(C)=O)C(=O)NC1CCCC1,–,·,·,·,·,–,·,
Cc1cc(NC(=O)c2cc(-c3ccccn3)nc3ccc(Br)cc23)no1,–,–,–,–,–,·,·,
SMILES,PAX8 inh HTS,Peg3 prom inh-1,Shn3 3UTR inh,ABHD5-PLIN5 inh,TRPM1 prom inh,EWS-Fli inh,Peg3 prom inh-2,others
Cc1cc(S(=O)(=O)c2ccc(Cl)cc2)nc(S(=O)(=O)c2ccc(Cl)cc2)c1C#N,83.3,112.8,90.8,79.2,·,64.2,96.7,ABHD5 PLIN5 conf=95.1;HNF4 split-luc=105.0
COc1ccc(CC(N)c2csc(NC(=O)Nc3ccccc3C(C)(C)C)n2)cc1 (stereo not given),–,87.0,–,–,·,–,76.5,
O=C1OC(c2ccc(O)cc2)(c2ccccc2O)c2ccccc21 (stereo not given),–,–,–,–,–,–,·,
COc1ccc(CC(N)c2csc(NC(=O)Nc3cc(OC)ccc3OC)n2)cc1 (stereo not given),–,93.7,–,–,·,–,95.5,
[O-]C(=C(C(=S)Nc1cccc2ccccc12)[n+]1ccccc1)c1ccc2c(c1)OCCO2,·,53.8,–,–,–,·,–,
COCCCNCCOc1ccc(C(C)(C)c2ccccc2)cc1,–,–,–,–,–,–,·,
CCCCCCC=C1CCC(CN2CCCC2)C1=O (stereo not given),–,101.5,–,24.8,·,–,76.6,ABHD5 PLIN5 conf=83.8;HNF4 split-luc=28.2
Cc1ccccc1NC(=O)Nc1nc(C(N)Cc2ccccc2)cs1 (stereo not given),·,72.7,–,–,·,–,41.9,
C[C@H](CO)N1C[C@H](C)[C@H](CN(C)S(=O)(=O)c2cccs2)Oc2ccc(N(C)C)cc2CC1=O,–,·,·,·,·,–,·,
CCOc1ccc2nc(NC(=O)c3ccccn3)sc2c1,–,103.5,–,–,80.1,70.4,90.5,
CCOc1ccc(C(=O)O/N=C(\N)c2ccccn2)cc1,128.1,113.9,–,–,66.6,80.6,94.5,
COc1cc(NC(=O)Nc2nc(C(N)CCc3ccccc3)cs2)cc(OC)c1OC (stereo not given),–,73.9,–,–,·,–,82.6,
O=c1c(Br)c(N2CCCC2)cnn1-c1ccccc1,·,–,–,–,–,·,·,
COc1ccc(-c2ccc3[nH]c4c(c3c2)CCN2C[C@@H]([C@H](C)OC(=O)Nc3cc(Cl)cc(Cl)c3)[C@@H](N(C)C(=O)Nc3cc(Cl)cc(Cl)c3)C[C@@H]42)cc1,–,–,–,–,·,–,·,
O=C(C=Cc1ccccn1)c1ccccc1,·,100.7,–,79.0,70.2,–,86.8,ABHD5 PLIN5 conf=92.8;HNF4 split-luc=103.0
COC(=O)c1ccc2nc(-c3cccc(N)c3)cn2c1,–,68.4,–,–,–,–,–,
Cc1nc(-c2ccc(NC(=O)c3ccco3)cc2)cs1,87.5,82.5,–,–,73.4,83.6,66.6,
O=C(C[C@H]1CC[C@H]2[C@@H](COC[C@@H](O)CN2S(=O)(=O)c2cccc(F)c2)O1)Nc1ccc(-c2ccccc2)cc1,–,·,·,·,·,–,·,
CN1C/C(=C/c2cccnc2)C(=O)/C(=C/c2cccnc2)C1,–,87.1,–,65.9,100.5,·,–,ABHD5 PLIN5 conf=99.8;HNF4 split-luc=91.6
O=C(C[C@@H]1C=C[C@@H](NC(=O)Nc2cccc(F)c2)[C@@H](CO)O1)NCC1CC1,–,·,·,·,·,–,·,
